# Measurements published in paper PMC7862700, “An all-to-all approach to the identification of sequence-specific readers for epigenetic DNA modifications on cytosine”.
# Assays:
# Experiment in all cases: DAPPL (digital affinity profiling via proximity ligation, sequencing); 10 mM Tris-HCl pH 7.5, 50 mM NaCl, 1 mM DTT, 4% glycerol, room temperature, 30 min; GST-TFs on glutathione beads, 16-mer random dsDNA library, 0.1% formaldehyde crosslink after washing; high values mean tight binding
# Conditions in all cases: protein: recombinant; tags: N-terminal GST; dsDNA, one strand shown
# ETV5 = ETV5 (Homo sapiens, UniProt P41161 1-510)
# Chain of ETV5 (P41161 whole entry, the tested form may be a part): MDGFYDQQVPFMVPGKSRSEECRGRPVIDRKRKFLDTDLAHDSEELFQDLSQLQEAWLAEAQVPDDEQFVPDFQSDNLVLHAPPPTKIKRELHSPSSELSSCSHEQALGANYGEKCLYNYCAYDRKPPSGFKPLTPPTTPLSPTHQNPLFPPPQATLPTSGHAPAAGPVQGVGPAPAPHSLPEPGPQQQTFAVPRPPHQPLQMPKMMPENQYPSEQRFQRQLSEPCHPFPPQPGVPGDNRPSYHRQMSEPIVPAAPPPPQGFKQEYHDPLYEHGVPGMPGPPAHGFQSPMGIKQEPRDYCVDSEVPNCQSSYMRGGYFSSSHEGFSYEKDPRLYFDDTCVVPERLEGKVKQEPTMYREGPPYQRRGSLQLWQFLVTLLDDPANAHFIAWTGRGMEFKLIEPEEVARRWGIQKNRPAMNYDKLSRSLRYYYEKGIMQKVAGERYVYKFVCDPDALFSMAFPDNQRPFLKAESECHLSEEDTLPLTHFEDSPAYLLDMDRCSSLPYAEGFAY
# In short: (§1)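 After expression in yeast as GST fusions, human transcription factors were bound to glutathione beads, DNA-barcoded and mixed with a tag-only sample. The pools were incubated with 200 nmole of a 16-mer random double-stranded DNA library in Tris/NaCl/DTT/glycerol buffer (30 min, room temperature), washed and crosslinked with 0.1% formaldehyde. Proximity ligation with BsaI/T4 ligase ran for 1 h at 37 °C, before PCR amplification and sequencing on an Illumina NextSeq500. Binding signal is a hexamer's read frequency for a factor divided by its frequency for the tag-only sample.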
# SPIC = target: T1, SPIC (Homo sapiens, UniProt Q8N5J4 1-248)
# T1 sequence: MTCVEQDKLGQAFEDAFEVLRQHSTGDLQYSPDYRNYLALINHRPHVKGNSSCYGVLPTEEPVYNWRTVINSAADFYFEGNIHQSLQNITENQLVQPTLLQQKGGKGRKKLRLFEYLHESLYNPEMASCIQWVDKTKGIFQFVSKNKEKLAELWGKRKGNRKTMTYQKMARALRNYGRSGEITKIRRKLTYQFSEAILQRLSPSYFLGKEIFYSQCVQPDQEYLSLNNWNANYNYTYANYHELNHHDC
# In short: as §1
# ELF4 = ELF4 (Homo sapiens, UniProt Q99607 1-663)
# Chain of ELF4 (Q99607 whole entry): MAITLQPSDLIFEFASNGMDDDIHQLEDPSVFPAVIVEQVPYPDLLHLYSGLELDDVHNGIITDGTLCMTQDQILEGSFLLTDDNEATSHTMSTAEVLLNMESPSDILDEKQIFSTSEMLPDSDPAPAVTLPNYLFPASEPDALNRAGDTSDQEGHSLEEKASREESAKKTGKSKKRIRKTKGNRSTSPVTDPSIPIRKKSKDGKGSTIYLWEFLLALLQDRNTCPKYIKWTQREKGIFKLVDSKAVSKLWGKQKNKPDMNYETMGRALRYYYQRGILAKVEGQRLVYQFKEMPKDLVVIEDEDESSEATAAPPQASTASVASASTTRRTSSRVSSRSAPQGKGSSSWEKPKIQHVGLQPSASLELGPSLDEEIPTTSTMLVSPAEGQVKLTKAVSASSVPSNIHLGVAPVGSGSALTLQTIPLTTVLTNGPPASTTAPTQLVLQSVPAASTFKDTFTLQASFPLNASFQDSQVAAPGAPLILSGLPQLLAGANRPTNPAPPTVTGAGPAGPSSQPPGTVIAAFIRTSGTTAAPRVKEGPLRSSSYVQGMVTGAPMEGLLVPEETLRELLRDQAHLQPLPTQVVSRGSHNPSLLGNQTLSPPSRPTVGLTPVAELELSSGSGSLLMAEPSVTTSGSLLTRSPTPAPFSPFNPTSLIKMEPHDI
# In short: as §1
# ETV1 = ETV1 (Homo sapiens, UniProt P50549 1-477)
# Chain of ETV1 (P50549 whole entry): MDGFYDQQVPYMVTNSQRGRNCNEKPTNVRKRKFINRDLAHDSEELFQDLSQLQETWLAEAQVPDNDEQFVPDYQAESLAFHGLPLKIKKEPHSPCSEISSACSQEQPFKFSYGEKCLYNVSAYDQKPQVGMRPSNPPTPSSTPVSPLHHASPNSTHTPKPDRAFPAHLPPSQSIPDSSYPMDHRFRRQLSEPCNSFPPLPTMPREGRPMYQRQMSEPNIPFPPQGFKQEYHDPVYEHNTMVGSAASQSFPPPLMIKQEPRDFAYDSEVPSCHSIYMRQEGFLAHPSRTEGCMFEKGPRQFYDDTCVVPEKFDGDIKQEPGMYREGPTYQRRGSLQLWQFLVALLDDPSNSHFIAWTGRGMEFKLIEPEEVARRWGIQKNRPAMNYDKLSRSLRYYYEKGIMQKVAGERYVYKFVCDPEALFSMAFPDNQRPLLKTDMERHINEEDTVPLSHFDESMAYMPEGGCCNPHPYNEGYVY
# In short: as §1
# ERF = target: T2, ERF (Homo sapiens, UniProt P50548 1-548)
# T2 sequence: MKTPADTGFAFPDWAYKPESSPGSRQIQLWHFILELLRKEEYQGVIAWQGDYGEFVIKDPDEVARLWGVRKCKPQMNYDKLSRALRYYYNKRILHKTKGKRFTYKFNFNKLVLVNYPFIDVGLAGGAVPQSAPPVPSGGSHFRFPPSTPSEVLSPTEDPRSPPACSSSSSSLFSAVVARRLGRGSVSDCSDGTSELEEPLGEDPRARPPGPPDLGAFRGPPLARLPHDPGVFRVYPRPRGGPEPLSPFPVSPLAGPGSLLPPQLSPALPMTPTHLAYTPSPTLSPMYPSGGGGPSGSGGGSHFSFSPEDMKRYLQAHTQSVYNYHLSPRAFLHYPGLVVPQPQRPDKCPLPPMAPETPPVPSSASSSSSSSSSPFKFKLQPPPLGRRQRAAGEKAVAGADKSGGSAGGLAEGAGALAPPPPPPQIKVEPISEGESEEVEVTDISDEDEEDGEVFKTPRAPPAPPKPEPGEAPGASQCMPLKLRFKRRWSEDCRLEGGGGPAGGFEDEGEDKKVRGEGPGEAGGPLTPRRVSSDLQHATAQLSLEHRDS
# In short: as §1
# ETV3L = target: T3, ETV3L (Homo sapiens, UniProt Q6ZN32 1-361)
# T3 sequence: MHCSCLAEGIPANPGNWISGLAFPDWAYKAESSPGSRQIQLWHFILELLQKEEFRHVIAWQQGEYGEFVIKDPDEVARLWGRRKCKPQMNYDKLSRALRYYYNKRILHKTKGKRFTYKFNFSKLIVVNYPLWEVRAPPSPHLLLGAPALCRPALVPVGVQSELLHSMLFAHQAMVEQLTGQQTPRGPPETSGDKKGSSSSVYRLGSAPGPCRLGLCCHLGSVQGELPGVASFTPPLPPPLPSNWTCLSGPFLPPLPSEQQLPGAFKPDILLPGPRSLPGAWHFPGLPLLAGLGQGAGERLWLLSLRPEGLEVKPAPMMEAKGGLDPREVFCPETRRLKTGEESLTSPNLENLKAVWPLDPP
# In short: as §1
# ETS2 = target: T4, ETS2 (Homo sapiens, UniProt P15036 1-469)
# T4 sequence: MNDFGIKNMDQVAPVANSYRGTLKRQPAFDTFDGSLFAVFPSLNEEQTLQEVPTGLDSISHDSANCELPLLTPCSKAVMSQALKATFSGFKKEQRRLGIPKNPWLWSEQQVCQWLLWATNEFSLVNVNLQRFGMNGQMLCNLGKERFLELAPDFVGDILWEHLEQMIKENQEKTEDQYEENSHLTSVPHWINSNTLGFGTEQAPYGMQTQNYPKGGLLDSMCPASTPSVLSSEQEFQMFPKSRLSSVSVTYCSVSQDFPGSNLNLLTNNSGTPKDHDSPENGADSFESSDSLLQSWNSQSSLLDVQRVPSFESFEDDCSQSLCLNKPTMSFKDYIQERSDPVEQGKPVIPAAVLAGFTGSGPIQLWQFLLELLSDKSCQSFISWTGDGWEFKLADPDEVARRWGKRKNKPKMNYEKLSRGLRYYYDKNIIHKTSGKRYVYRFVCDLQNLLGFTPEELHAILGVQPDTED
# In short: as §1
# SPDEF = target: T5, SPDEF (Homo sapiens, UniProt O95238 1-335)
# T5 sequence: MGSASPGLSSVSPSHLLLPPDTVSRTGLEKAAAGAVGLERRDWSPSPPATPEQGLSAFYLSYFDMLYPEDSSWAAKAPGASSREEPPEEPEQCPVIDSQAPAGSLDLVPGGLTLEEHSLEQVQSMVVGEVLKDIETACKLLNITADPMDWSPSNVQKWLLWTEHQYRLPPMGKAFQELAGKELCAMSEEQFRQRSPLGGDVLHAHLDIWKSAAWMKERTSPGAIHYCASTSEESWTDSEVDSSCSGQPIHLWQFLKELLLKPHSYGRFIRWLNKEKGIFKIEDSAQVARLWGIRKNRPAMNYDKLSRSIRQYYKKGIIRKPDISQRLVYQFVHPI
# In short: as §1
# ETV3 = target: T6, ETV3 (Homo sapiens, UniProt P41162-2 1-143)
# T6 sequence: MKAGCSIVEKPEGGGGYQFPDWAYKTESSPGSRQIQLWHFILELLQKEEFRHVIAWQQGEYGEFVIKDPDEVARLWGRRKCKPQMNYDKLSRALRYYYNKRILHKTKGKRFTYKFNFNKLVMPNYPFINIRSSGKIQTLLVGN
# In short: as §1
# ETV6 = ETV6 (Homo sapiens, UniProt P41212 1-452)
# Chain of ETV6 (P41212 whole entry): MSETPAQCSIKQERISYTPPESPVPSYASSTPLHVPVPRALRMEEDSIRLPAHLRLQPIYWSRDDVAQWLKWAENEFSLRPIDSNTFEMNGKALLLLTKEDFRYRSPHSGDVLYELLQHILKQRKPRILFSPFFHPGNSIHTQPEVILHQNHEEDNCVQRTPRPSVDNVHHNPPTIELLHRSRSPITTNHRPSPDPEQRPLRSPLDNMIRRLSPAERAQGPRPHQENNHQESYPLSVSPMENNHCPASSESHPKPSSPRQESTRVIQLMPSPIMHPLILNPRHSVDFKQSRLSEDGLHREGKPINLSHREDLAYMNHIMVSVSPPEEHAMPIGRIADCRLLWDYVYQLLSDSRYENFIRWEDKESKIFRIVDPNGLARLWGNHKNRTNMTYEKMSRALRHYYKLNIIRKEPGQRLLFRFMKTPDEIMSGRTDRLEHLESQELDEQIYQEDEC
# In short: as §1
sequence,measurement,setting,value
GTCTAC,binding signal,ETV5,"1.11 fold enrichment (6-mer frequency, TF over GST control)"
same,binding signal,SPIC,"1.1 fold enrichment (6-mer frequency, TF over GST control)"
same,binding signal,ELF4,"1.09 fold enrichment (6-mer frequency, TF over GST control)"
same,binding signal,ETV1,"1.19 fold enrichment (6-mer frequency, TF over GST control)"
same,binding signal,ERF,"1.07 fold enrichment (6-mer frequency, TF over GST control)"
same,binding signal,ETV3L,"1.26 fold enrichment (6-mer frequency, TF over GST control)"
same,binding signal,ETS2,"1.13 fold enrichment (6-mer frequency, TF over GST control)"
same,binding signal,SPDEF,"1.11 fold enrichment (6-mer frequency, TF over GST control)"
same,binding signal,ETV3,"1.06 fold enrichment (6-mer frequency, TF over GST control)"
same,binding signal,ETV6,"1 fold enrichment (6-mer frequency, TF over GST control)"
